Our source for the activity values is PubChem BioAssay.

Test [1] deals with Tumor necrosis factor receptor superfamily member 10B (Homo sapiens) (UniProt O14763). The test is described as follows: viability loss of caspase-8 NB7 cells with TRAIL – with/without TRAIL, luminescence panel, confirmation (AID 651596). Conditions: NB7 neuroblastoma + caspase-8, TRAIL sensitization, NB7 Caspase-8, with TRAIL, mean of runs, at 10 µM, stronger effect = higher value.
Test in test [2]: as above
Conditions: NB7 neuroblastoma + caspase-8, without TRAIL, NB7 Caspase-8, without TRAIL, mean of runs, at 10 µM.

Structures are written as SMILES.

Sequence of Tumor necrosis factor receptor superfamily member 10B (Homo sapiens) (O14763 whole entry, looked up): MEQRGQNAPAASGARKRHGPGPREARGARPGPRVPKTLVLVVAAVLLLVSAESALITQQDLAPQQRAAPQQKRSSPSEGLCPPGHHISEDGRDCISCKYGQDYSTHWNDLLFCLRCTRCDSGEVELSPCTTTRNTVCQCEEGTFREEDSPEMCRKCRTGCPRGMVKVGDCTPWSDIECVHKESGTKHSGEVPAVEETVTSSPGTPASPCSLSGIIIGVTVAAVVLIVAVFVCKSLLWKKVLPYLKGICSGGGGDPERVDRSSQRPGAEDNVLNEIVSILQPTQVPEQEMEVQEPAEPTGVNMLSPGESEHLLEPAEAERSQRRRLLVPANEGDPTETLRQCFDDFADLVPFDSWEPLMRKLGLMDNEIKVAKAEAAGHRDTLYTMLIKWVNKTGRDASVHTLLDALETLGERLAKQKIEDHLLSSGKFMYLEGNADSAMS

`Cc1nc2ccc(-c3nc4cc(N)ccc4o3)cc2[nH]1`: the activity in test [1] stood at 59.7%; in test [2], 57.4%.

Take `O=C(Nc1cc(C(F)(F)F)cc(C(F)(F)F)c1)Nc1cnn(-c2ccc([N+](=O)[O-])cc2)c1C(F)(F)F`: the activity amounted to 74.2% in test [1] and 63% in test [2].

With `O=C(OCc1cccc(C(F)(F)F)c1)c1cc(S(=O)(=O)N2CCOCC2)ccc1F`, the figures for the activity in test [1] and in test [2] were 36.8% and 21%, respectively.

With `O=C(CSc1nnc(-c2ccc(O)cc2)o1)Nc1cccc(O)c1`, the activity in test [1] worked out at 50.6%; in test [2] it was 55.7%.

As to `COc1ccc(/C=C(\C#N)c2nc3ccccc3[nH]2)cc1O`, the activity in test [1] was determined as 56.5%; in test [2], 72.5%.

For the compound `Cc1ccc2nc(N(CCCN(C)C)C(=O)c3ccc(S(=O)(=O)N4CCc5ccccc5C4)cc3)sc2c1`, the results for the activity in test [1] and in test [2] were 55.4% and 68.3%, respectively.

`Nc1nc(Nc2ccccc2)nc2ccccc12`: the activity in test [1] came to 69.2%; in test [2], 61.3%.

Regarding `CC(C)Cc1nc2oc3c(Cl)ncnc3c2c2c1CCC2`, the activity in test [1] was 95.9%; in test [2] it was 96.4%.

As to `CNC[C@@H](Cc1ccccc1)NC[C@@H](CC1CCCCC1)NCCCc1ccccc1`, the activity in test [1] is 99.3%; in test [2], 99.6%.

On to `COc1ccc2nc(N3C(=O)CNC3=S)sc2c1`, for which the activity in test [1] was 51.8%; in test [2] it was 49.4%.

Take `Brc1ccc(-c2ccc(/C=N/Nc3nc4ccccc4[nH]3)o2)cc1`: the activity was 51.5% in test [1] and 42.5% in test [2].

For `O=C(NCCc1cccc(Cl)c1)c1ccc2c(c1)OCO2`, the activity in test [1] came to 47.7%; in test [2], 39.4%.

Regarding `C/C(=N\NC(=O)c1ccc2ccccc2c1)c1cccs1`, the results for the activity in test [1] and in test [2] were 60.5% and 67.2%, respectively.

`COc1ccc(-c2cc(-c3ccccc3)c(C#N)c(S(C)=O)n2)cc1` (stereo unspecified): the activity in test [1] stood at 95.2%; in test [2] it was 99.2%.

Consider `CNc1ncnc(Sc2nc(N)nc3nc[nH]c23)c1[N+](=O)[O-]`, for which the activity in test [1] was 72%; in test [2], 77.6%.

Regarding `Cc1cccc(NC(=O)c2cc3ccccc3c(=O)o2)n1`, the figures for the activity in test [1] and in test [2] were 60.3% and 68.3%, respectively.

`COc1ccc(NC(=O)c2ccc(OC)cc2)cc1`: the values for the activity in test [1] and in test [2] were 54.2% and 42.5%, respectively.

As to `O=C(Nc1ccncc1)c1ccc(-c2ccccc2)cc1`, the activity came to 24.3% in test [1] and 21% in test [2].

Take `O=C(Nc1ccccn1)c1ccc2c(=O)n3c(nc2c1)CCCCC3`: the activity in test [1] worked out at 50.4%; in test [2], 62.5%.

For the compound `Cc1ccc(C(=O)N/C(=C\c2ccc(-c3ccccc3[N+](=O)[O-])o2)C(=O)NCCCN(C)C)cc1`, the activity in test [1] was 18.7%; in test [2], 31.6%.

As for `Nc1nc(=S)c2ncn([C@@H]3O[C@H](CO)[C@@H](O)[C@H]3O)c2[nH]1`, the activity in test [1] is 70.6%; in test [2] it was 73.5%.

Take `Nc1ccccc1C(=O)NN=Cc1cccnc1`: the activity is 63.5% in test [1] and 58.7% in test [2].

Regarding `CCOc1ccc(N2C(N)=NC(N)=NC2(C)C)cc1`, the activity was found to be 67.3% in test [1] and 82.9% in test [2].

For `O=C1c2ccc(Cl)cc2S(=O)(=O)c2cccc(C(=O)N3CCN(c4ccc(Cl)cn4)CC3)c21`, the results for the activity in test [1] and in test [2] were 94.8% and 83.5%, respectively.

On to `CC(C)c1ccc2c(c1)CC[C@H]1[C@](C)(CN)CCC[C@]21C`, for which the results for the activity in test [1] and in test [2] were 33.8% and 97.2%, respectively.

Turning to `O=C(CSc1nnc(-c2ccccc2Cl)o1)Nc1ccccn1`, the activity in test [1] was 68.8%; in test [2], 74%.

For `CCOc1ccccc1NC(=O)c1nc(S(=O)(=O)Cc2cccc(C)c2)ncc1Cl`, the activity in test [1] was 84.6%; in test [2], 97.2%.

Turning to `Clc1ccc(-c2nnc(-c3ccccc3)o2)c(Cl)c1`, the activity in test [1] is 81.8%; in test [2] it was 79%.

As for `Cc1ccccc1C(=O)O/N=C(\N)Cc1cccs1`, the activity turned out to be 98% in test [1] and 96.6% in test [2].

For `Cc1ccc(/C=C/C2=NN(C)C(=O)CC2)cc1`, the activity in test [1] was determined as 46.6%; in test [2], 40.1%.

For the compound `Cc1nn(-c2ccccc2)c(/N=C/c2ccc(O)cc2)c1-c1ccccc1`, the figures for the activity in test [1] and in test [2] were 39.1% and 13.9%, respectively.

Turning to `Clc1ccc(/C=N/Nc2nnc(-c3ncc[nH]3)c3ccccc23)cc1`, the values for the activity in test [1] and in test [2] were 57% and 49.9%, respectively.

Consider `O=C(Nc1ccc2c(c1)OCCO2)c1ccccc1`, for which the activity in test [1] worked out at 53.7%; in test [2], 54.6%.

For `COc1ccc(NC(=O)c2cc3ccc(O)cc3o/c2=N\O)cc1`, the activity in test [1] is 77.8%; in test [2] it was 77.1%.

As to `Cc1ccc(C(=O)COC(=O)c2ccc3c(c2)C(=O)N(c2cccc4ncccc24)C3=O)cc1`, the activity in test [1] amounted to 54.7%; in test [2] it was 43.5%.

`COc1cc(/C=C(/C#N)c2nc3ccccc3[nH]2)ccc1OCC(=O)Nc1ccccc1C`: the activity is 86% in test [1] and 97.8% in test [2].

In the case of `O=c1c2[nH]c3ccccc3c2ncn1C1CCCCC1`, the activity worked out at 75.2% in test [1] and 74.8% in test [2].

In the case of `COc1cc2nc(N3CCN(c4cc(C)ccc4C)CC3)nc(N)c2cc1OC`, the results for the activity in test [1] and in test [2] were 56.7% and 88.7%, respectively.

In the case of `Cc1ccc(-n2c(-c3ccc(Br)cc3)c[n+]3c2CCc2ccc4cccnc4c2-3)cc1`, the activity in test [1] amounted to 70.2%; in test [2] it was 63%.

With `CCCc1cc(=O)[nH]c(SCC(=O)c2c(N)n(C3CC3)c(=O)[nH]c2=O)n1`, the activity in test [1] is 80.3%; in test [2], 88.8%.

As to `C/C(=N\NC(=O)c1cc(O)ccc1O)c1cccc(NC(=O)c2ccc(Cl)cc2)c1`, the activity in test [1] came out at 40.8%; in test [2] it was 24.6%.

In the case of `COc1ccc(-c2cc3nc(C)cc(N)n3n2)cc1`, the activity in test [1] was 90.2%; in test [2], 86.5%.

As for `O=c1[nH]c(/C=C/c2ccccc2Cl)nc2ccccc12`, the activity in test [1] was 75.5%; in test [2], 65.7%.

Turning to `CCOc1ccc2nc(NC(=O)c3cccc(N4C(=O)CCC4=O)c3)sc2c1`, the figures for the activity in test [1] and in test [2] were 65.7% and 81.5%, respectively.

As for `Cc1cc(C)c(C#N)c(SCc2nc3ccccc3c(=O)[nH]2)n1`, the activity was 82.8% in test [1] and 82.5% in test [2].

On to `O=C(Nc1cccc(O)c1)c1cc(-c2ccccc2Cl)on1`, for which the figures for the activity in test [1] and in test [2] were 82.2% and 78%, respectively.

Turning to `CC(=O)c1ccccc1OCC(O)CN1CCN(CCN2C(=O)c3cccc4cccc(c34)C2=O)CC1` (stereo unspecified), the activity in test [1] worked out at 45.6%; in test [2] it was 16.4%.

In the case of `COc1oc(C(=O)NC2CCCCC2)c(-c2ccc(Cl)cc2)c1S(=O)(=O)c1ccccc1`, the activity in test [1] was 97.8%; in test [2], 96.8%.
